These results are taken from ChEMBL document CHEMBL1961873, “Compounds: GSK PKIS; Assays: Nanosyn kinase panel” (2012).

In assay [1] the target is Mast/stem cell growth factor receptor Kit (Homo sapiens) (UniProt P10721). The note with it: at 1 µM.
The subject of assay [2] is Mast/stem cell growth factor receptor Kit (Homo sapiens), P10721 [D816V]. As to conditions: at 0.1 µM.
Assay [3] has the same test system. As to conditions: at 1 µM.
For assay [4], the system named is Mast/stem cell growth factor receptor Kit (Homo sapiens), P10721 [T670I]. As to conditions: at 0.1 µM.
Assay [5] shares this test system. The note with it: at 1 µM.
For assay [6], the system named is Mast/stem cell growth factor receptor Kit (Homo sapiens), P10721 [V560G]. The note with it: at 0.1 µM.
Assay [7] has the same test system. The note with it: at 1 µM.
Assay [8] concerns the target Tyrosine-protein kinase Lck (Homo sapiens) (UniProt P06239). As to conditions: at 0.1 µM.
Assay [9] shares this target. The note with it: at 1 µM.
Assay [10] deals with Leukocyte tyrosine kinase receptor (Homo sapiens) (UniProt P29376). The note with it: at 0.1 µM.
Assay [11] has the same target. The note with it: at 1 µM.
The target of assay [12] is Tyrosine-protein kinase Lyn (Homo sapiens) (UniProt P07948). As to conditions: at 0.1 µM.
For assay [13] the target is unchanged. The note with it: at 1 µM.
Assay [14] shares this target. As to conditions: at 0.1 µM. This is another data set of the same source.
The target is the same in assay [15]. The note with it: at 1 µM. This is another data set of the same source.
The target in assay [16] is T1, Tyrosine-protein kinase Mer (Homo sapiens) (UniProt Q12866).
T1 sequence (whole entry): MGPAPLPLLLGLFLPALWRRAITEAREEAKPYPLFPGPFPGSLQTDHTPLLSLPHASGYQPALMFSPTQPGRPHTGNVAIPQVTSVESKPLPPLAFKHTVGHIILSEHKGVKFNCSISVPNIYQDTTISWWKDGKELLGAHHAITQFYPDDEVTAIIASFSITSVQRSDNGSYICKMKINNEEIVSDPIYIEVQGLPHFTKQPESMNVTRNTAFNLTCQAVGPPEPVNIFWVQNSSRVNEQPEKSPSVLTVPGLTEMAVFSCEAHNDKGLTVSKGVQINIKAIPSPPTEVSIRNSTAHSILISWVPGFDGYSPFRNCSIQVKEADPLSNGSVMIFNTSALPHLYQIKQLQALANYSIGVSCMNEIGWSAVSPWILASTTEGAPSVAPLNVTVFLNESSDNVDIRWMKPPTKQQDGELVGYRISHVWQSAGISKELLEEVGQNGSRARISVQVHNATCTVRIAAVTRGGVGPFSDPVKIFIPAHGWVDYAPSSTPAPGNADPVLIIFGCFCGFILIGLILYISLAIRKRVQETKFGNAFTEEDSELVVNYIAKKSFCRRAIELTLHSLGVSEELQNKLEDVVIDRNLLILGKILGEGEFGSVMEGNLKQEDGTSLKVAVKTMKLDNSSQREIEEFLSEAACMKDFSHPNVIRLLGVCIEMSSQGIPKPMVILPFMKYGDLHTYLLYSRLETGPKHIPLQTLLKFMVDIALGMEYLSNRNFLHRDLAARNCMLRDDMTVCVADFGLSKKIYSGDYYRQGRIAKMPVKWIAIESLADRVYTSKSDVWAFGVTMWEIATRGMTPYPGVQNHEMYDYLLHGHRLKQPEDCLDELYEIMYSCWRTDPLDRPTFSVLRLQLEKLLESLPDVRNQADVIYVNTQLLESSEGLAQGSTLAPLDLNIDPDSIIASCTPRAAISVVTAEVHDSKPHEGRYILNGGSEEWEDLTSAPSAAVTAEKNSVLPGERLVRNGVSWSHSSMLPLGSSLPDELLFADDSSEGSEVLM
The note with it: at 0.1 µM.

In assay [17] the target is T1, Tyrosine-protein kinase Mer (Homo sapiens). The note with it: at 1 µM.
Assay [18] has as its target Hepatocyte growth factor receptor (Homo sapiens) (UniProt P08581). The note with it: at 0.1 µM.
Assay [19] shares this target. The note with it: at 1 µM.
The target of assay [20] is T2, Muscle, skeletal receptor tyrosine-protein kinase (Homo sapiens) (UniProt O15146).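 Note: values are mean inhibition of MuSK from the GSK PKIS kinase screening panel.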
T2 sequence (whole entry): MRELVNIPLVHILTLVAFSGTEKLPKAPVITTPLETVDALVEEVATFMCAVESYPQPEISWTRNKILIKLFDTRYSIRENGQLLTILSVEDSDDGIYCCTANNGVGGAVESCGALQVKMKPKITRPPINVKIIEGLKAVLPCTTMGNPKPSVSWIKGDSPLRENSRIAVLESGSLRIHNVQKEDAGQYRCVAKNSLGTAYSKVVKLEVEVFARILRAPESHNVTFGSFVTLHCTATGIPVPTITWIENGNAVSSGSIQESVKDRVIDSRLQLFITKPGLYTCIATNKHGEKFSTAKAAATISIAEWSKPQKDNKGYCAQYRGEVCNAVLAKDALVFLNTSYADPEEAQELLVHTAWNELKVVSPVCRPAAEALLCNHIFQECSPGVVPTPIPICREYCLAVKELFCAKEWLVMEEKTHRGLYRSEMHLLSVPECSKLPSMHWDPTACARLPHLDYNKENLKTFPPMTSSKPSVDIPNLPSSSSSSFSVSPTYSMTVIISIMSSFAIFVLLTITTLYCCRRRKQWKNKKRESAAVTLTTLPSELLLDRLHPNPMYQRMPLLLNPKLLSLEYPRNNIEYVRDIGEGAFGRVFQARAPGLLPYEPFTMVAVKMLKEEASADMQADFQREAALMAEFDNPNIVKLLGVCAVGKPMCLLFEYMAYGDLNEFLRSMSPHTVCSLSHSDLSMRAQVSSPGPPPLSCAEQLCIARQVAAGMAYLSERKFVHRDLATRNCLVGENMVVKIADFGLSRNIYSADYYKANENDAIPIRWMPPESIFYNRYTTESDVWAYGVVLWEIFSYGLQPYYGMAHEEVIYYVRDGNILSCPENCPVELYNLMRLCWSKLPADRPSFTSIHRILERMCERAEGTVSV
The note with it: at 0.1 µM.

Chain of Mast/stem cell growth factor receptor Kit (Homo sapiens) (P10721 whole entry): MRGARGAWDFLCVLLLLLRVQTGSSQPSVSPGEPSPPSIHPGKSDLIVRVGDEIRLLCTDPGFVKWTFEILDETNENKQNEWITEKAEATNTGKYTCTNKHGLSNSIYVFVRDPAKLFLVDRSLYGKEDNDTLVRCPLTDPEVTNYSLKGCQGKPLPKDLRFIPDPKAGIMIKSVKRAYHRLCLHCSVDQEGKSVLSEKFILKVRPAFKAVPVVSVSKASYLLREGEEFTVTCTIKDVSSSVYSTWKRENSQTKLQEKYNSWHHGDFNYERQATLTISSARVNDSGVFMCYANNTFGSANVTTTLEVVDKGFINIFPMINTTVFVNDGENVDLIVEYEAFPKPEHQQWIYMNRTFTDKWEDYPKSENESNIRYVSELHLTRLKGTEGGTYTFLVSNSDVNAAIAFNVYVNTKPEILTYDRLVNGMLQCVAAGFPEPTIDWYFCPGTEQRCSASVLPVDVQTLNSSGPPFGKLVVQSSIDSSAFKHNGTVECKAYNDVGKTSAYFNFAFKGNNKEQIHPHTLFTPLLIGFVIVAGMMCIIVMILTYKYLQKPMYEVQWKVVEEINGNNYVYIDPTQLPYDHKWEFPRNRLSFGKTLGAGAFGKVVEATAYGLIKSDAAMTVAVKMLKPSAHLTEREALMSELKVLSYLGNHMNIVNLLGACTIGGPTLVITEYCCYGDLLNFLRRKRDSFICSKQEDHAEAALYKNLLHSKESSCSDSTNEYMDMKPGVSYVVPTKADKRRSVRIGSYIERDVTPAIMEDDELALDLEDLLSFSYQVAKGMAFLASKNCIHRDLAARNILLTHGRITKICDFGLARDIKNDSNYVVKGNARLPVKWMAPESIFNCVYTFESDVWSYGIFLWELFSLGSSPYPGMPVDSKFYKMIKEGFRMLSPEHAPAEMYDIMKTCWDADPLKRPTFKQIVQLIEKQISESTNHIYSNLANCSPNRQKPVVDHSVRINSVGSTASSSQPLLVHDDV
Chain of Mast/stem cell growth factor receptor Kit (Homo sapiens), P10721 [V560G] (P10721 whole entry V560G): as the sequence (P10721 whole entry) above, with V560G counted along it
Chain of Mast/stem cell growth factor receptor Kit (Homo sapiens), P10721 [T670I] (P10721 whole entry T670I): as the sequence (P10721 whole entry) above, with T670I counted along it
Chain of Hepatocyte growth factor receptor (Homo sapiens) (P08581 whole entry): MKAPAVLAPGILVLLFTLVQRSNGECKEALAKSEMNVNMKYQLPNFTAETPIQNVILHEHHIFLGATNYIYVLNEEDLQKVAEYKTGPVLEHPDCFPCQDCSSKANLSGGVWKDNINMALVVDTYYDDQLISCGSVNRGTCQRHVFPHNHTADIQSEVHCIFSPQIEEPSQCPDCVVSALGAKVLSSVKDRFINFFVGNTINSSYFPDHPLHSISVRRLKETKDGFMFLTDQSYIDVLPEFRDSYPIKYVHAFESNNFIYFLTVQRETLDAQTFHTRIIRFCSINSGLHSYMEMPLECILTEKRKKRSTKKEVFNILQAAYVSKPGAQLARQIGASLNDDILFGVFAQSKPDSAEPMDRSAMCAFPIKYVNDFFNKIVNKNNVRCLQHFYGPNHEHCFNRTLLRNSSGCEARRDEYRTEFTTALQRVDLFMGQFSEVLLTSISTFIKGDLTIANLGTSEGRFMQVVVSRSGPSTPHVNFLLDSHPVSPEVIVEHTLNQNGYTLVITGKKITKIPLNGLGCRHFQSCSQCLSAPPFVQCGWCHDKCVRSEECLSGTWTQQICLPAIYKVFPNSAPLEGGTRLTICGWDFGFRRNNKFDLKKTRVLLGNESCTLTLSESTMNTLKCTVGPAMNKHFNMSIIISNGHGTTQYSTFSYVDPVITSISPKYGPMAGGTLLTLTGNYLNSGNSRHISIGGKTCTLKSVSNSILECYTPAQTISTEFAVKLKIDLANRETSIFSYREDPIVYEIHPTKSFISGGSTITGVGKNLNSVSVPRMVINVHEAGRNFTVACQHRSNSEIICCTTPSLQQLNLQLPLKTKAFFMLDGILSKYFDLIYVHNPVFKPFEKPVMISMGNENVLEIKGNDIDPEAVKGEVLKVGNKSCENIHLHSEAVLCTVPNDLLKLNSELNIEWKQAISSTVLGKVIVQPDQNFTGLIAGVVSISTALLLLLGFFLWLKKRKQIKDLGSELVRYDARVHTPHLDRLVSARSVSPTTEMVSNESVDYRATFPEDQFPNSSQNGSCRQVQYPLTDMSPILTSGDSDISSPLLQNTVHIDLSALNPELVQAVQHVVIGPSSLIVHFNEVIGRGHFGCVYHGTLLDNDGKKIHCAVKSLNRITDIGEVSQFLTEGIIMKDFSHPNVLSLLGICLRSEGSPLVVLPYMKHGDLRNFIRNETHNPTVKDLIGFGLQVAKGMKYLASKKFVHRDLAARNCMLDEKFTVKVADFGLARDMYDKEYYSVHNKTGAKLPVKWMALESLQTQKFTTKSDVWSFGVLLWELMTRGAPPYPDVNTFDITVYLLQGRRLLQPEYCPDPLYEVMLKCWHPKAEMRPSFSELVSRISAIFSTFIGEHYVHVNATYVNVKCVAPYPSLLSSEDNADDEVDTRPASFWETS
Chain of Tyrosine-protein kinase Lck (Homo sapiens) (P06239 2-509 limits assumed): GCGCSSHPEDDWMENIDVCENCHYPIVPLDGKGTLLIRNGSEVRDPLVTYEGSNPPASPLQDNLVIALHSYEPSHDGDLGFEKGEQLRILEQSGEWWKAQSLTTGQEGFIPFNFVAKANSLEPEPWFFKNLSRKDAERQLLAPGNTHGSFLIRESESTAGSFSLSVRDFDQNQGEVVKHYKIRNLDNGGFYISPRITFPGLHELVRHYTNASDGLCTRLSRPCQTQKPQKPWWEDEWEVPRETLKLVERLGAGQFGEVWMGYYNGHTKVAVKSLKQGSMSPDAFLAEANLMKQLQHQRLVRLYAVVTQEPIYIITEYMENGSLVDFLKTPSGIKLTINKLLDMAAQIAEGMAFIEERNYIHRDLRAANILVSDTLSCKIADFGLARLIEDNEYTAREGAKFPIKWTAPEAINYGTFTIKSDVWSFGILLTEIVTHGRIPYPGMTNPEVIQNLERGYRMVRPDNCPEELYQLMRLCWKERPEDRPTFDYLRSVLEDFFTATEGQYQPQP
Chain of Tyrosine-protein kinase Lyn (Homo sapiens) (P07948 2-512 limits assumed): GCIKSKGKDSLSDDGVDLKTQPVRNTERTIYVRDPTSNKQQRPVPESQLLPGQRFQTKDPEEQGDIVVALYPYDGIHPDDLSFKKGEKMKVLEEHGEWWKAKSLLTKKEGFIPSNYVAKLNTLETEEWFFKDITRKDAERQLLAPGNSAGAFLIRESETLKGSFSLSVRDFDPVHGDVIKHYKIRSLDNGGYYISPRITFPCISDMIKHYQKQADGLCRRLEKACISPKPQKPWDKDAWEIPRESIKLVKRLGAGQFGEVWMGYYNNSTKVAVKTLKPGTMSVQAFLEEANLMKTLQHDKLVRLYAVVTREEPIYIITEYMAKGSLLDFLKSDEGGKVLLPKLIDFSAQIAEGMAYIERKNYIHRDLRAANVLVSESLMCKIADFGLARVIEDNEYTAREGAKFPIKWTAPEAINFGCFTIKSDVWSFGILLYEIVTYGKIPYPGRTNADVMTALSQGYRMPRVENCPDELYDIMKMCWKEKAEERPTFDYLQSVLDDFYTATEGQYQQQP
Chain of Mast/stem cell growth factor receptor Kit (Homo sapiens), P10721 [D816V] (P10721 whole entry D816V): as the sequence (P10721 whole entry) above, with D816V counted along it
Chain of Leukocyte tyrosine kinase receptor (Homo sapiens) (P29376 whole entry): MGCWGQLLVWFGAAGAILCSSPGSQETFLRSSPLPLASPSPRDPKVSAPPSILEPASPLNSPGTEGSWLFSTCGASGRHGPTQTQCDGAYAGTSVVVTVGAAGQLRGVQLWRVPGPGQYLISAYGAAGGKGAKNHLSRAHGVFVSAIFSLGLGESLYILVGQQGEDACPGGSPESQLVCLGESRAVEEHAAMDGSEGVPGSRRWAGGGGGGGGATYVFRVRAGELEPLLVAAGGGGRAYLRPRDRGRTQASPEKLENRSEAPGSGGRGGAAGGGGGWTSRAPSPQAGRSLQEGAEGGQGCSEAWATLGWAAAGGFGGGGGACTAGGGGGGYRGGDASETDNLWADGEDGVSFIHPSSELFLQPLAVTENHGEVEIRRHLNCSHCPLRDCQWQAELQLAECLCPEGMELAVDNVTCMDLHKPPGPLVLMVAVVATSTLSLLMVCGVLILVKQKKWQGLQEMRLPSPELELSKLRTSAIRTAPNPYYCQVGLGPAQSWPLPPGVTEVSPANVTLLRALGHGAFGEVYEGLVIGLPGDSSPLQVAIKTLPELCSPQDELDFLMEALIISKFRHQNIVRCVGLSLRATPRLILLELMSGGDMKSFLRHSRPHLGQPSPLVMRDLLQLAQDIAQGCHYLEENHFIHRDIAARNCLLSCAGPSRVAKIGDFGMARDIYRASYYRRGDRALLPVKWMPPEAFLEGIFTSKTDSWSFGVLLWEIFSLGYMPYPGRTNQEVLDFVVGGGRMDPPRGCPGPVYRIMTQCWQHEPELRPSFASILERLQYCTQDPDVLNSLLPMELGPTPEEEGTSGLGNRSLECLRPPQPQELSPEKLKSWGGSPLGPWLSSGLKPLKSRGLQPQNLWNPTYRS

Regarding `c1cc(-c2cnn3nc(N4CCOCC4)ccc23)nc(NC2CC2)n1`, the inhibition in assay [1] was determined as 20.9%; in assay [2], 0.53%; in assay [3], 4.82%; in assay [4], 7.12%; in assay [5] it was 3.28%; in assay [6], 4.27%. The inhibition in assay [7] was 5%; in assay [8], 1.31%; in assay [9] it was 3.4%; in [10], 2.15%; in assay [11], 6.33%; in assay [12], 3.58%. For the same compound, the inhibition in assay [13] was 2.39%; in assay [14] it was 2.01%; in assay [15], 3.12%; in assay [16] it was 1.15%; in [17], 6.24%; in [18], -2.37%. The inhibition in [19] was determined as 2.41%; in assay [20] it was 4.2%.
For the compound `COC(=O)Nc1nc2ccc(S(=O)(=O)c3ccc(NC(=O)Nc4cc(C(F)(F)F)ccc4F)cc3)cc2[nH]1`, the inhibition in assay [1] is -0.26%; in assay [2] it was 3.87%; in [3] it was 5.14%; in assay [4], 1.09%; in assay [5], -0.17%; in [6], -0.14%. Further, the inhibition in assay [7] came out at 0.67%; in assay [8], 2.26%; in assay [9] it was 3.94%; in assay [10], 1.63%; in assay [11], 0.53%; in assay [12], 3.86%. In addition, the inhibition in assay [13] was 3.43%; in [14], 1.56%; in [15] it was 3.05%; in assay [16], 0.88%; in assay [17] it was 4.05%; in assay [18] it was -2.38%. Besides, the inhibition stood at 0.66% in [19] and 2.5% in [20].
Turning to `CS(=O)(=O)CCNCc1ccc(-c2ccc3ncnc(Nc4ccc(OCc5ccccc5)c(C(F)(F)F)c4)c3c2)o1`, the inhibition is 4.84% in assay [1]; 2.36% in [2]; 4.65% in assay [3]; 3.39% in assay [4]; 2.42% in assay [5]; 1.13% in assay [6]. In addition, the inhibition in assay [7] was -2.89%; in [8] it was 3.56%; in assay [9] it was 5.95%; in [10], 3.91%; in [11], 3.64%; in [12], 4.35%. The inhibition is 10.4% in assay [13]; 2.65% in assay [14]; 2.28% in [15]; -0.65% in [16]; 1.81% in assay [17]; 0.49% in [18]. Further, the inhibition in assay [19] stood at 5.8%; in assay [20], 1.44%.
For `COc1cc2c(cc1Nc1nc(Nc3ccsc3C(N)=O)c3cc[nH]c3n1)N(C(=O)CN(C)C)CCC2(C)C`, the inhibition stood at 67.6% in [1]; 3.34% in [2]; 7.2% in assay [3]; 5.12% in assay [4]; 16.2% in assay [5]; 5.02% in [6]. Moreover, the inhibition in [7] came out at 17.8%; in assay [8] it was 0.99%; in assay [9], 4.76%; in assay [10], 95.3%; in assay [11], 96.3%; in assay [12], 4.53%. Further, the inhibition in [13] stood at 4.24%; in [14], 2.04%; in assay [15] it was 2.4%; in assay [16], 3.14%; in [17], 16.1%; in [18] it was 5.6%. Also, the values for the inhibition in assay [19] and in [20] were 23.1% and 14.8%, respectively.
With `COc1cc(N2CCN(C(C)C)CC2)ccc1Nc1nc(Nc2ccc(F)cc2C(N)=O)c2cc[nH]c2n1`, the inhibition was 4.94% in assay [1]; -1.16% in assay [2]; 2.56% in assay [3]; -2.37% in [4]; -1.31% in [5]; -1.89% in assay [6]. In addition, the inhibition is -1.36% in [7]; 2.34% in [8]; 4.79% in [9]; 93.5% in assay [10]; 96% in assay [11]; 2.75% in assay [12]. The inhibition is 2.96% in assay [13]; 1.54% in [14]; 1.29% in assay [15]; 4.46% in [16]; 8.43% in [17]; 7.18% in assay [18]. In addition, the results for the inhibition in assay [19] and in [20] were 0.66% and 1.72%, respectively.
For the compound `COc1ccc2[nH]c3c4[nH]c5ccc(OC)cc5c4c4c(c3c2c1)C(=O)NC4=O`, the inhibition amounted to 79.9% in [1]; 31.6% in assay [2]; 75.4% in [3]; 6.78% in assay [4]; 44.2% in assay [5]; 3.53% in assay [6]. Besides, the inhibition in assay [7] was found to be 31.2%; in assay [8] it was 4.72%; in assay [9], 21.1%; in assay [10], 37.8%; in assay [11] it was 78.3%; in assay [12] it was 10.8%. The inhibition was 35.3% in assay [13]; 7.67% in assay [14]; 31.5% in assay [15]; 10.7% in assay [16]; 50.1% in assay [17]; 10.5% in assay [18]. Also, the figures for the inhibition in [19] and in assay [20] were 19.8% and 4.97%, respectively.
